Only a selection was taken, and the strongest signals are over-represented in it overall.

What all share (assay): glycan array binding signal (z-score within array); higher = stronger binding
One assay has as its system Man(b1-4)GlcNAc. The following applies: glycan notation: IUPAC condensed, linker removed. The method in brief:
(§1)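 The binding signal is a Z-score computed within each array. Data were drawn from 3228 arrays in the Consortium for Functional Glycomics database, restricted to those with a known protein sequence. Scores were averaged over arrays of the same protein sequence at different concentrations or buffers, and over linkers, and negative values can be taken as non-binding.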

Assay [1] concerns Neu5Ac(a2-3)Gal(b1-3)GalNAc(b1-3)Gal(b1-4)GlcNAc. The following applies: glycan notation: IUPAC condensed, linker removed. The method in brief:
as §1

The subject of assay [2] is Neu5Ac(a2-3)Gal(b1-3)[Fuc(a1-4)]GlcNAc. The following applies: glycan notation: IUPAC condensed, linker removed. A digest of the protocol: as §1
Assay [3] has as its system Neu5Ac(a2-3)Gal(b1-3)GlcNAc(b1-2)Man(a1-3)[GlcNAc(b1-4)][Neu5Ac(a2-3)Gal(b1-3)GlcNAc(b1-2)Man(a1-6)]Man(b1-4)GlcNAc(b1-4)GlcNAc. The following applies: glycan notation: IUPAC condensed, linker removed. The method in brief:
as §1

The subject of assay [4] is Neu5Ac(a2-3)Gal(b1-3)[Neu5Ac(a2-6)]GalNAc. The note with it: glycan notation: IUPAC condensed, linker removed. The method in brief:
as §1

A further assay concerns Man(a1-6)Man. The note with it: glycan notation: IUPAC condensed, linker removed. A digest of the protocol: as §1
Assay [5] has as its system Neu5Ac(a2-3)Gal(b1-3)GlcNAc. The following applies: glycan notation: IUPAC condensed, linker removed. The method in brief: as §1
Assay [6] relates to Neu5Ac(a2-3)Gal(b1-3)GalNAc(b1-4)[Neu5Ac(a2-3)]Gal(b1-4)Glc. The following applies: glycan notation: IUPAC condensed, linker removed. A digest of the protocol:
as §1

Assay [7] concerns Neu5Ac(a2-3)Gal(b1-3)GalNAc(b1-4)[Neu5Ac(a2-8)Neu5Ac(a2-3)]Gal(b1-4)Glc. The note with it: glycan notation: IUPAC condensed, linker removed. A digest of the protocol:
as §1

The subject of assay [8] is Neu5Ac(a2-3)Gal(b1-3)GlcNAc(b1-3)Gal(b1-4)GlcNAc. The note with it: glycan notation: IUPAC condensed, linker removed. The method in brief: as §1
Assay [9] relates to Neu5Ac(a2-3)Gal(b1-3)GalNAc(b1-3)Gal(a1-4)Gal(b1-4)Glc. The following applies: glycan notation: IUPAC condensed, linker removed. A digest of the protocol:
as §1

The test system of assay [10] is Neu5Ac(a2-3)Gal(b1-3)GlcNAc(b1-3)GalNAc. The note with it: glycan notation: IUPAC condensed, linker removed. A digest of the protocol:
as §1

In assay [11] the test system is Neu5Ac(a2-3)Gal(b1-3)GalNAc6S. The following applies: glycan notation: IUPAC condensed, linker removed. A digest of the protocol:
as §1

The subject of assay [12] is Neu5Ac(a2-3)Gal(b1-3)GlcNAc6S. The following applies: glycan notation: IUPAC condensed, linker removed. A digest of the protocol:
as §1

For assay [13], the system named is Neu5Ac(a2-3)Gal(b1-3)GalNAc. The note with it: glycan notation: IUPAC condensed, linker removed. A digest of the protocol:
as §1

Assay [14] has as its system Neu5Ac(a2-3)Gal(b1-3)[Neu5Ac(a2-3)Gal(b1-4)]GlcNAc. The following applies: glycan notation: IUPAC condensed, linker removed. A digest of the protocol: as §1
Assay [15] deals with Neu5Ac(a2-3)Gal(b1-3)GlcNAc(b1-2)Man(a1-3)[Neu5Ac(a2-3)Gal(b1-3)GlcNAc(b1-2)Man(a1-6)]Man(b1-4)GlcNAc(b1-4)GlcNAc. The following applies: glycan notation: IUPAC condensed, linker removed; mutation: R125K. The method in brief:
as §1

The subject of assay [16] is Neu5Ac(a2-3)Gal(b1-3)GlcNAc(b1-2)Man. The note with it: glycan notation: IUPAC condensed, linker removed. The method in brief: as §1
Assay [17] concerns Neu5Ac(a2-3)Gal(b1-3)GlcNAc(b1-6)GalNAc. The following applies: glycan notation: IUPAC condensed, linker removed; mutation: R125K. The method in brief:
as §1

The test system of assay [18] is Neu5Ac(a2-3)Gal(b1-3)[GlcNAc(b1-6)]GalNAc. The note with it: glycan notation: IUPAC condensed, linker removed; mutation: R125K. The method in brief:
as §1

Chain of Aggrecan (Rattus norvegicus), NP_071526 (chain, as listed by the source): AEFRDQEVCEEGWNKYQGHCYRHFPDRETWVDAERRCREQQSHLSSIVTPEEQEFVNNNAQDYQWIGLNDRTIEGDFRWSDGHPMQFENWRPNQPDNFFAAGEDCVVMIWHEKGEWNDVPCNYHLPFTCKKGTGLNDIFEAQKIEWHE
Chain of Avaren (Actinomycete K97) (chain, as listed by the source): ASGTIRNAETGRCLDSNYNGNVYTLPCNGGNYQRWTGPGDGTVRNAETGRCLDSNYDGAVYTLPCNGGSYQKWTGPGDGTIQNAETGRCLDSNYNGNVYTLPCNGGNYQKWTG
Chain of wLAT-1A (Homo sapiens), Q01650 (Q01650 whole entry): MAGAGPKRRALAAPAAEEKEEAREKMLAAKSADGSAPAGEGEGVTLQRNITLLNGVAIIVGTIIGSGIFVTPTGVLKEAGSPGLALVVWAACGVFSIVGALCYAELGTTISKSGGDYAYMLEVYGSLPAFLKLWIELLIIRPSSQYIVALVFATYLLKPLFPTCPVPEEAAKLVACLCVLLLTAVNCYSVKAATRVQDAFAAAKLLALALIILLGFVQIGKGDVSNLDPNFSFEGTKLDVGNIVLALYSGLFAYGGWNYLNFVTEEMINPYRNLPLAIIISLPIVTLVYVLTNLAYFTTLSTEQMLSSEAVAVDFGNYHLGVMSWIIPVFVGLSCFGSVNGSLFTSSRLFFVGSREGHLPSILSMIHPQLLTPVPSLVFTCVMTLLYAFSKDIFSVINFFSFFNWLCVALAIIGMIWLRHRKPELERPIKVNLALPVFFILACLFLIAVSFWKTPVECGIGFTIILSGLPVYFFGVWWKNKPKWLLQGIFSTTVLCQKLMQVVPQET
Chain of PILRa (Mus musculus), Q2YSF3 (Q2YSF3 entry or part of it): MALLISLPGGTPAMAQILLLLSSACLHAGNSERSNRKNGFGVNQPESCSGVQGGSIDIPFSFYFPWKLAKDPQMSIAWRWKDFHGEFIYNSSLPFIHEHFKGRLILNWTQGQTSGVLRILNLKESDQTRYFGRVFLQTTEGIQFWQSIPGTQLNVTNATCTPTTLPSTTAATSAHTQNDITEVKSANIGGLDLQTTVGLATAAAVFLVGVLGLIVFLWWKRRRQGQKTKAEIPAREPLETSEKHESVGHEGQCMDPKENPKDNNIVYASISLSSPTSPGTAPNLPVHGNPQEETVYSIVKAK
Chain of Neurocan (Homo sapiens), O14594 (O14594 other isoform, or with tags, fused parts or gaps): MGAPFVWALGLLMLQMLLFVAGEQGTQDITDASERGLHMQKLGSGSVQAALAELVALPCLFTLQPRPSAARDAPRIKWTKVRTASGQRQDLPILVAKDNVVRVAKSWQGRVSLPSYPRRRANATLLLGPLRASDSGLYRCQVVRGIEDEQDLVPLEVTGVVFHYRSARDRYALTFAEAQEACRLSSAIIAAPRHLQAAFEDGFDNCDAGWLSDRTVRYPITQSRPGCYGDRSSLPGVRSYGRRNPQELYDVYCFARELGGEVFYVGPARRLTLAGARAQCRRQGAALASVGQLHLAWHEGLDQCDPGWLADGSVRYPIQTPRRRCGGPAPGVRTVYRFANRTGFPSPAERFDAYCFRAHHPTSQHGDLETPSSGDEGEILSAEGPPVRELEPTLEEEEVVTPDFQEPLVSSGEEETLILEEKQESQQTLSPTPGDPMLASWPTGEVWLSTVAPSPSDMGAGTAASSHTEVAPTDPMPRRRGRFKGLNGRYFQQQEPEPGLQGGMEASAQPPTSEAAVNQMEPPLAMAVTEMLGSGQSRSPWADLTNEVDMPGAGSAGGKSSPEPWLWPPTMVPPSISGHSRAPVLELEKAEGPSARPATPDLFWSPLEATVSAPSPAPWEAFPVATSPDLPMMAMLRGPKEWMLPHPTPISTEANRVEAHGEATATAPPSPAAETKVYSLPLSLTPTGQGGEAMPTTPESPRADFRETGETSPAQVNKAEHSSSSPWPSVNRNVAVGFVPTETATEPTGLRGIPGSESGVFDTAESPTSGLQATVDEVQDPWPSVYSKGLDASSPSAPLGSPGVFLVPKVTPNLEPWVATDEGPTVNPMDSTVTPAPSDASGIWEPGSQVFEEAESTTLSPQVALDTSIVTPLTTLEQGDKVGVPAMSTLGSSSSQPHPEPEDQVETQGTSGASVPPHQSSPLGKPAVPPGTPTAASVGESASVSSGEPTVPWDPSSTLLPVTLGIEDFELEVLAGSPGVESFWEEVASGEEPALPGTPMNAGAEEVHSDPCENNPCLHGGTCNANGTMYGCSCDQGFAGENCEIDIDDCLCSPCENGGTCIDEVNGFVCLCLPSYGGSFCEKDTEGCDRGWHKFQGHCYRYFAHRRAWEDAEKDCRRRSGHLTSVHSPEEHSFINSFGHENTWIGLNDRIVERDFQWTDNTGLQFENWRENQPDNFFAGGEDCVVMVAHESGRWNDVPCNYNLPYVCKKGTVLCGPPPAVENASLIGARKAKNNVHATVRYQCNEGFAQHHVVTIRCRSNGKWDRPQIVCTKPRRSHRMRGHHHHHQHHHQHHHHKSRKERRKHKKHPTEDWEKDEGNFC
Chain of PILRb (Mus musculus), Q2YSF2 (Q2YSF2 entry or part of it): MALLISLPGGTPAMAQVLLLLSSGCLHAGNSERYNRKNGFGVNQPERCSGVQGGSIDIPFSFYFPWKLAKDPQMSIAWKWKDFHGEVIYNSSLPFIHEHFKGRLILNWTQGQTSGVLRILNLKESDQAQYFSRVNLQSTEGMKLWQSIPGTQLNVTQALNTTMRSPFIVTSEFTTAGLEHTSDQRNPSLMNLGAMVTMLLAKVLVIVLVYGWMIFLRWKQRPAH
Chain of C3b (Homo sapiens), P01024 (P01024 23-667): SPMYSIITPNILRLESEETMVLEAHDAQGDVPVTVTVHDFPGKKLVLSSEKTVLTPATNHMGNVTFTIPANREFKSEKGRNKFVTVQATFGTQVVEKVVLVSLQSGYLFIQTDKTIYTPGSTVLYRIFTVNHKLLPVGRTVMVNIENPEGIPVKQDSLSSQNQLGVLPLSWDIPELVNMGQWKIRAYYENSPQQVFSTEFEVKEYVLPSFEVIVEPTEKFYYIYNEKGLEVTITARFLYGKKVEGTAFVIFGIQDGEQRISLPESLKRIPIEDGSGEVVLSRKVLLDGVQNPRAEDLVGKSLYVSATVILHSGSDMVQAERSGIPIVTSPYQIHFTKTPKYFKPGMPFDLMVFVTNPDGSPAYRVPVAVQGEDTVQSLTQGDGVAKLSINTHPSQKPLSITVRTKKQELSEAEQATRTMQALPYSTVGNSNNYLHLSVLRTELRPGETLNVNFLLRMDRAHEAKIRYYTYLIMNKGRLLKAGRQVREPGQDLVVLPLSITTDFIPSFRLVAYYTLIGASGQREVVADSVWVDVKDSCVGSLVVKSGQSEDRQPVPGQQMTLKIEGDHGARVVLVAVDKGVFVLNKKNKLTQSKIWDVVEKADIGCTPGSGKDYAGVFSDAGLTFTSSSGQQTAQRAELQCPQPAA
Chain of 6RG (Lolium perenne) (chain, as listed by the source): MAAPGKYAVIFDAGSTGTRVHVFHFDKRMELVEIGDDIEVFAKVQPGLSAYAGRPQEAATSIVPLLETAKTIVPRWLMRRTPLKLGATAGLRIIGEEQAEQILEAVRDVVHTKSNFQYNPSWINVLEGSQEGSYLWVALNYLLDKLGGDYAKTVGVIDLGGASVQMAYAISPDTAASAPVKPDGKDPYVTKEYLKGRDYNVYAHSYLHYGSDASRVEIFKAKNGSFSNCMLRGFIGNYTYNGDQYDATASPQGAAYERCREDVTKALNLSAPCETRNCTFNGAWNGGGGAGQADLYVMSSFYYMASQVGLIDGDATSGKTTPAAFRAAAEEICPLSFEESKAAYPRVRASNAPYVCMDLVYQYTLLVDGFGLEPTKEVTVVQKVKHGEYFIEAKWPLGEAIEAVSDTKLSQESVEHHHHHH
Chain of SRLC (Mus musculus), Q8VIF6 (Q8VIF6 other isoform, or with tags, fused parts or gaps): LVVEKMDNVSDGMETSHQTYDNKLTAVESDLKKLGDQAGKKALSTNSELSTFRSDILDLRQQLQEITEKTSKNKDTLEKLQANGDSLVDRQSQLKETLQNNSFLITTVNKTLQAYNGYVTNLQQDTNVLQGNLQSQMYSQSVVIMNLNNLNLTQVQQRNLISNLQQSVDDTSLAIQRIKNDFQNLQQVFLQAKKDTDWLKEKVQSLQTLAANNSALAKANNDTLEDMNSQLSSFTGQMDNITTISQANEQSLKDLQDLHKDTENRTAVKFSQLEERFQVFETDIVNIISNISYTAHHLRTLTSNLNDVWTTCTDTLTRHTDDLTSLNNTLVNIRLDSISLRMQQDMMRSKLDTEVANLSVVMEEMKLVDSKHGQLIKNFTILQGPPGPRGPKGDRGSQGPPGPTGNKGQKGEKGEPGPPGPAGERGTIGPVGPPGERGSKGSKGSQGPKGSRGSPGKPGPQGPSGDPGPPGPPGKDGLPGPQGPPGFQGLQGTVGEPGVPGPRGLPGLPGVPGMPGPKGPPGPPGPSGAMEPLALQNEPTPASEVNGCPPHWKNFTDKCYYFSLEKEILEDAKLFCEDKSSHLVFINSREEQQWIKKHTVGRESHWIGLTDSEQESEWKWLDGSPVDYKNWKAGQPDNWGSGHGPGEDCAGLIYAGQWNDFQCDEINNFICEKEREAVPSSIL

Aggrecan (Rattus norvegicus), NP_071526: the “glycan array binding signal (z-score)” value is -0.071 in the assay on Man(b1-4)GlcNAc, -0.071 in assay [1] and -0.038 in assay [2].

For the substance MpAFP RI GFP (Marinomonas primoryensis), the “glycan array binding signal (z-score)” value in assay [3] was -0.323.

Consider SRLC (Mus musculus), Q8VIF6, for which the “glycan array binding signal (z-score)” value in [4] is -0.214.

For wLAT-1A (Homo sapiens), Q01650, the “glycan array binding signal (z-score)” value with Man(a1-6)Man was 0.732; in the assay on Man(b1-4)GlcNAc, 0.584; in [5], -0.345.

Take Avaren (Actinomycete K97): the “glycan array binding signal (z-score)” value in assay [6] is -0.124; in assay [7] it was -0.128; in [8] it was -0.128; in assay [4], -0.174.

Take Neurocan (Homo sapiens), O14594: the figures for the “glycan array binding signal (z-score)” value in [9] and in assay [5] were 0.009 and 2.76, respectively.

As for PILRb (Mus musculus), Q2YSF2, the “glycan array binding signal (z-score)” value was -0.166 with Man(b1-4)GlcNAc and -0.463 in assay [10].

As to 6RG (Lolium perenne), the “glycan array binding signal (z-score)” value in assay [11] is -0.326.

As for PILRa (Mus musculus), Q2YSF3, the “glycan array binding signal (z-score)” value is -0.412 in [12] and 3.58 in assay [4].

Consider C3b (Homo sapiens), P01024, for which the “glycan array binding signal (z-score)” value in assay [13] is -0.754; in assay [14] it was -0.041.

For the substance Siglec-8 (Homo sapiens), Q9NYZ4, the “glycan array binding signal (z-score)” value was 4.65 in [13] (mutation: R125K); 1.23 in assay [15]; 1.28 in assay [16]; 0.063 in assay [17]; -0.024 in [5] (mutation: R125K); -0.157 in [18].

These data come from the supplement of paper PMC8728848.
